Measured values published in PubChem BioAssay AID977607 (Broad Institute, 2014).
The whole screen tested about 1,500 compounds, of which about 460 (31%) were called active. Not shown: some 1% with an inconclusive outcome.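 Rule for the calls: active = curve reaches 40% activation over neutral controls at an AC40 no higher than the top valid tested concentration; inconclusive = no clear call, values can overlap the other calls; inactive = signal moving opposite to the expected increase, and the rest.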 These entries were drawn from the full list. Entries with a potency or affinity are not part of this list.

Assay: activators of glucose-dependent insulin secretion, dose response, cell-based, INS-1E, Gaussia luciferase, luminescence, cherry-pick, set 2 (AID 977607);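 note: 0% = median of the plate neutral control wells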
Conditions: INS-1E GLuc insulin secretion reporter, 2-3 h, stronger effect = higher value; at 35 µM, 100% = signal doubled over neutral wells unless noted

Max activation, inactive:
COc1ccc(-c2nc3cccc(C)n3c2NCc2ccco2)cc1OC -14.6% [at 1.2 µM, 100% = signal doubled over neutral wells]
CN(C)c1ccc(CC(=O)N2CCCCC2c2cc(C(=O)Nc3ccccc3Cl)no2)cc1 (centres undefined) -48.9%
CCCc1c(C)c2ccc(OCC(C)=O)cc2oc1=O -16.6% [at 0.005 µM, 100% = signal doubled over neutral wells]
CCOC(=O)N1CCN(S(=O)(=O)c2ccc3c4c(cccc24)C(=O)N3)CC1 37.4% [at 0.42 µM, 100% = signal doubled over neutral wells]
C[C@@H]1CN([C@@H](C)CO)C(=O)CCCn2nncc2CO[C@H]1CN(C)Cc1ccccc1 -19.1% [at 0.015 µM, 100% = signal doubled over neutral wells]
C[C@H]1CN([C@@H](C)CO)C(=O)c2cc(C#CCc3ccccc3)cnc2O[C@@H]1CN(C)C(=O)C1CC1 -42.9%
C[C@@H]1CN([C@H](C)CO)C(=O)Cc2cc(NC(=O)CCCN(C)C)ccc2O[C@H]1CN(C)Cc1ccc(-c2ccccc2)cc1 19.8%
C[C@H](CO)N1C[C@H](C)[C@@H](CN(C)C(=O)Cc2ccccn2)Oc2cc(C#C[C@@H](C)O)ccc2S1(=O)=O -20.3% [at 0.135 µM, 100% = signal doubled over neutral wells]
O=C(Cn1cnc2c(OCc3ccccc3)ncnc21)NCc1ccccn1 17.4% [at 0.135 µM, 100% = signal doubled over neutral wells]
Cc1c(C)n(CCCN(C)C)c2ncnc(Nc3ccccc3)c12 -20.1% [at 11 µM, 100% = signal doubled over neutral wells]
Cc1ccc(F)cc1NC(=O)c1sc2ncn(CC(=O)N3CCN(c4ccccn4)CC3)c(=O)c2c1C -38%
COc1ccc(/C=N/n2c(-c3n[nH]c4c3CCC4)n[nH]c2=S)cc1OC -27.2% [at 0.0016 µM, 100% = signal doubled over neutral wells]
Cc1ccc(/C=N/n2c(-c3cccnc3)n[nH]c2=S)s1 -11.8% [at 1.2 µM, 100% = signal doubled over neutral wells]
S=c1[nH]nc(-c2ccccc2)n1/N=C/c1c[nH]c2ccccc12 30.5% [at 0.005 µM, 100% = signal doubled over neutral wells]
C=CCN=c1sc(C(=O)OC)cc(=O)n1CC=C 27.6% [at 11 µM, 100% = signal doubled over neutral wells]
Cc1ccc(F)cc1-c1nc(NC(C)C)nc2cc(-c3ccccc3)sc12 -27.5% [at 11 µM, 100% = signal doubled over neutral wells]
COc1ccc(CCNC(=O)CN2c3cccc4cccc(c34)S2(=O)=O)cc1OC 39.7%
O=C(Nc1cccnc1)/C(N=Nc1cccnc1)=C(\O)c1ccccc1 -11.7% [at 0.42 µM, 100% = signal doubled over neutral wells]
O=C(NCc1ccccc1)C(c1ccncc1)n1c(=O)c(-c2ccccc2)nc2ccccc21 (centres undefined) -12.6% [at 1.2 µM, 100% = signal doubled over neutral wells]
O=C(OC1CCOC1=O)c1cc(-c2ccc(Cl)cc2)nc2ccccc12 (centres undefined) 34.2% [at 3.8 µM, 100% = signal doubled over neutral wells]
COc1cc(C)c(C)cc1S(=O)(=O)N1CCCCC1c1cccnc1 (centres undefined) 13% [at 1.2 µM, 100% = signal doubled over neutral wells]
CCc1nc2ccc(C(=O)NCCCN(C)C)cn2c1N(C)Cc1ccc(OC)cc1 -28.3% [at 0.046 µM, 100% = signal doubled over neutral wells]
COC(=O)C1=C(C)NC(=S)NC1c1cccc(OC)c1 (centres undefined) -19.4% [at 0.046 µM, 100% = signal doubled over neutral wells]
CC1CN(S(=O)(=O)c2cc(C(=O)NC(C)c3cccnc3)ccc2Cl)CC(C)O1 (centres undefined) -33%
O=C1c2[nH]nc(-c3ccccc3)c2C(c2ccccc2)N1c1ccccc1 (centres undefined) -31.9%
COc1ccccc1CNC(=O)CCNS(=O)(=O)c1ccc2[nH]c(=O)oc2c1 -23% [at 0.015 µM, 100% = signal doubled over neutral wells]
COC(=O)c1cc(S(=O)(=O)NCC2CCN(Cc3cc(C)ccc3C)CC2)c[nH]1 -22.8% [at 11 µM, 100% = signal doubled over neutral wells]
O=C(c1ccco1)N1CCN(C2CN(Cc3ccccc3)S(=O)(=O)C2)CC1 (centres undefined) 13.2% [at 0.135 µM, 100% = signal doubled over neutral wells]
Cc1[nH]n(-c2ccc(Br)cc2)c(=O)c1/C=N/NC(=O)c1ccccc1 -37.8%
Cn1cc(Br)c(C(=O)NNC(=O)c2ccccc2)n1 -8.88% [at 0.015 µM, 100% = signal doubled over neutral wells]
O=C(Nc1cccnc1Cl)C1=NN(c2ccccc2)C(=O)CC1 -19.3% [at 0.42 µM, 100% = signal doubled over neutral wells]
C/C=C/Cn1c(N2CCCCCC2)nc2c1c(=O)[nH]c(=O)n2C 53.5%
Cn1c(=O)[nH]c(=O)c2c1nc(N1CCCCC1)n2C/C=N/Nc1ccc(C(=O)O)cc1 40.2% [at 0.0016 µM, 100% = signal doubled over neutral wells]
C[C@@H]1CC2=C(C(=O)OC(C)(C)O2)[C@H](c2ccc(Cl)cc2)O1 -23% [at 0.42 µM, 100% = signal doubled over neutral wells]
